From PubChem BioAssay (EPA / NIEHS) come the findings set out here.

Where “and” joins values, the source holds several entries; their conditions need not be identical. Equal entries are not always repeated. Results filed as inconclusive are left out. A structure can be active in one record and inactive in another. Calls of active or inactive are those of the source. Rule for the calls, unless noted: active = hit-call score of the fitted dose curve at least 0.9, where 1 is the maximum; inactive = score below 0.9.

The target in test [1] is Retinoic acid receptor RXR-alpha (Homo sapiens) (UniProt P19793). The test can be described thus: OT_NURR1_NURR1RXRa_0480: Odyssey Thera (OT) 8-hour HEK293T Protein Complementation Assay for Nurr1/retinoid X receptor (RXR) (AID 2283385; active = hit-call score of the fitted dose curve at least 0.9, where 1 is the maximum). The procedure, abridged:
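Compounds are applied to HEK293T cells carrying Nurr1 and RXRα linked to reporter fragments. After 8 h, fluorescence intensity reports heterodimer formation, with DMSO as baseline.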

Test [2] shares this target. The test can be described thus: OT_NURR1_NURR1RXRa_1440: Odyssey Thera (OT) 24-hour HEK293T Protein Complementation Assay for Nurr1/retinoid X receptor (RXR) (AID 2283386; active = hit-call score of the fitted dose curve at least 0.9, where 1 is the maximum). The procedure, abridged:
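Measured as fluorescence from a reconstituted split reporter, this 24 h HEK293T complementation assay scores compound-induced gain of Nurr1/RXRα association relative to DMSO.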

Test [3] can be described thus: CEETOX_H295R_11DCORT: CeeTox H295R High-throughput Steroidogenesis Assay for 11-Deoxycortisol (11DCORT) (AID 2283432).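 For AC50: human adrenal H295R cells prestimulated with 10 µM forskolin for 48 h; 11-deoxycortisol secreted into the medium measured by LC-MS/MS.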 To be noted: actives raise or lower the signal. Put shortly:
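H295R cells; 10 uM forskolin prestim 48 h; compound in 0.1% DMSO 48 h; media extracted with MTBE; 11-deoxycortisol by LC-MS/MS, 7-point standard curve; gain/loss vs DMSO baseline; viability by MTT in same wells.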

Test [4] is described as follows: CEETOX_H295R_CORTIC: CeeTox H295R High-throughput Steroidogenesis Assay for Corticosterone (CORTIC) (AID 2283437).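 For AC50: human H295R adrenal cells prestimulated with forskolin before chemical exposure.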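 Note: corticosterone secreted into medium quantified by mass spectrometry.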 To be noted: actives raise or lower the signal. The procedure, abridged: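 H295R cells were prestimulated 48 h with 10 uM forskolin, then exposed 48 h to test chemical in 0.1% DMSO. Medium corticosterone was MTBE-extracted and quantified by HPLC-MS/MS; bidirectional fit versus DMSO baseline.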

Test [5] can be described thus: CEETOX_H295R_CORTISOL: CeeTox H295R High-throughput Steroidogenesis Assay for Cortisol (AID 2283438).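 Note: cortisol secreted into medium quantified by LC-MS/MS.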 To be noted: actives raise or lower the signal. Put shortly: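 Human adrenocortical H295R cells (passage ≤10) received test chemicals for 48 h after forskolin priming. Secreted cortisol was measured by LC-MS/MS.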
The nature of test [6]: CEETOX_H295R_DOC: CeeTox H295R High-throughput Steroidogenesis Assay for DOC (AID 2283439). As to conditions: actives raise or lower the signal. Put shortly: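 Secreted DOC was quantified from H295R media by HPLC-MS/MS after 48 h chemical exposure following 48 h forskolin (10 uM) prestimulation. Values were fitted in both directions relative to DMSO, the negative control and baseline.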

Test [7] can be described thus: CEETOX_H295R_PROG: CeeTox H295R High-throughput Steroidogenesis Assay for Progesterone (PROG) (AID 2283442).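 Note: human H295R adrenal cells primed with 10 µM forskolin before dosing.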 As to conditions: actives raise or lower the signal. The procedure, abridged:
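Progesterone read-out: HPLC-MS/MS on MTBE extracts of conditioned medium after 48 h chemical exposure of forskolin-primed (10 uM, 48 h) H295R cells. Gain or loss of signal was fitted relative to DMSO baseline.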

Read-out in test [8]: Tumor necrosis factor receptor superfamily member 6 (Homo sapiens) (UniProt P25445)
The test can be described thus: LTEA_HepaRG_FAS: Life Technologies and Expression Analysis (LTEA) Assay for Fas cell surface death receptor (FAS) using HepaRG (AID 2283447). To be noted: mRNA level, 48 h; actives raise or lower the signal. The procedure, abridged: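 Differentiated human HepaRG cells, pre-cultured 48 h, were exposed in duplicate for 48 h to 8-point half-log concentrations (top 100 uM, 0.5% DMSO) in serum-free induction medium; FAS mRNA measured by qRT-PCR, normalized to ACTB/GAPDH/POLR2A, bidirectional fit versus DMSO.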

Read-out in test [9]: Fatty acid synthase (Homo sapiens) (UniProt P49327)
The experiment in a line: LTEA_HepaRG_FASN: Life Technologies and Expression Analysis (LTEA) Assay for Fatty Acid Synthase (FASN) using HepaRG (AID 2283448). To be noted: mRNA level, 48 h; actives raise or lower the signal. Put shortly: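 Transcript-level assay: HepaRG liver cells are treated for 48 h across an eight-point range topping at 100 uM, and FASN mRNA, normalized to three housekeeping genes, is compared with DMSO controls in both directions.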

Read-out in test [10]: Cyclin D2 (CCND2), CCND2 (gene 894)
The experiment in a line: LTEA_HepaRG_CCND2: Life Technologies and Expression Analysis (LTEA) Assay for Cyclin D2 (CCND2) using HepaRG (AID 2283449).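 Note: CCND2 transcript measured by TaqMan qRT-PCR and normalised to three housekeeping genes.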 To be noted: mRNA level, 48 h; actives raise or lower the signal. The procedure, abridged: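 Differentiated human HepaRG cells were exposed for 48 h in serum-free induction medium to eight half-log concentrations topping at 100 uM (0.5% DMSO vehicle). CCND2 mRNA was quantified by TaqMan qRT-PCR, normalised to ACTB, GAPDH and POLR2A, and fitted bidirectionally against DMSO.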

Read-out in test [11]: Cyclin D1 (CCND1), CCND1 (gene 595)
The experiment in a line: LTEA_HepaRG_CCND1: Life Technologies and Expression Analysis (LTEA) Assay for Cyclin D1 (CCND1) using HepaRG (AID 2283451).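 For AC50: TaqMan qRT-PCR transcript level normalised to ACTB GAPDH and POLR2A housekeeping genes.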 As to conditions: mRNA level, 48 h; actives raise or lower the signal. Put shortly:
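qRT-PCR (Fluidigm 96.96 array) read-out of transcript level, housekeeping-normalized (ACTB/GAPDH/POLR2A). HepaRG cells, 48 h chemical exposure, 8-point half-log series from 100 uM, 0.5% DMSO vehicle; gain or loss relative to DMSO baseline.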

Read-out in test [12]: catalase (CAT), CAT (gene 847)
The test can be described thus: LTEA_HepaRG_CAT: Life Technologies and Expression Analysis (LTEA) Assay for catalase (CAT) using HepaRG (AID 2283452).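 For AC50: TaqMan qRT-PCR signal normalized to ACTB GAPDH and POLR2A housekeeping genes.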 As to conditions: mRNA level, 48 h; actives raise or lower the signal. Put shortly:
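Differentiated HepaRG cells in serum-free induction medium were dosed 48 h in duplicate, eight half-log concentrations from 100 uM in 0.5% DMSO. Transcript measured by TaqMan qRT-PCR, normalised to ACTB/GAPDH/POLR2A, fitted bidirectionally against DMSO.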

Read-out in test [13]: flavin-containing dimethylaniline monooxygenases 3 (FMO3), FMO3 (gene 2328)
The test can be described thus: LTEA_HepaRG_FMO3: Life Technologies and Expression Analysis (LTEA) Assay for flavin-containing dimethylaniline monooxygenases 3 (FMO3) using HepaRG (AID 2283453).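 For AC50: FMO3 transcript by TaqMan qRT-PCR normalized to ACTB GAPDH and POLR2A.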 To be noted: mRNA level, 48 h; actives raise or lower the signal. The procedure, abridged:
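HepaRG, 48 h exposure, 8-pt half-log series from 100 uM, 0.5% DMSO vehicle, duplicates; FMO3 transcript by Fluidigm TaqMan qRT-PCR, housekeeping-normalized; gain/loss fit vs DMSO.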

Read-out in test [14]: Cytochrome P450 (CYP1A1), CYP1A1 (gene 1543)
The test can be described thus: LTEA_HepaRG_CYP1A1: Life Technologies and Expression Analysis (LTEA) Assay for Cytochrome P450 (CYP1A1) using HepaRG (AID 2283454). As to conditions: mRNA level, 48 h; actives raise or lower the signal. Put shortly: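 qRT-PCR read-out: CYP1A1 transcript normalized to three housekeeping genes, fitted bidirectionally against 0.5% DMSO vehicle baseline. Human HepaRG cells, 48 h chemical exposure, 8-point half-log series topping at 100 uM.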

Read-out in test [15]: CFLAR gene, CFLAR (gene 8837)
The experiment in a line: LTEA_HepaRG_CFLAR: Life Technologies and Expression Analysis (LTEA) Assay for CFLAR gene using HepaRG (AID 2283455). To be noted: mRNA level, 48 h; actives raise or lower the signal. The procedure, abridged:
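HepaRG cells were plated for 48 h, switched to serum-free induction medium, then exposed in duplicate for 48 h to 8 concentrations (top 100 uM, half-log steps, 0.5% DMSO). CFLAR mRNA was measured by qRT-PCR, normalized to ACTB, GAPDH and POLR2A.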

Test [16] deals with Peroxisome proliferator-activated receptor gamma (Homo sapiens) (UniProt P37231). The experiment in a line: OT_PPARg_PPARgSRC1_0480: Odyssey Thera (OT) 8-hour Protein-Complementation Assay for Peroxisome Proliferator-activated Receptor Gamma / SRC-1 Co-activator (AID 2283387; active = hit-call score of the fitted dose curve at least 0.9, where 1 is the maximum;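 note: nuclear to cytoplasmic split Venus YFP fluorescence ratio reporting PPARg SRC-1 interaction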). The procedure, abridged: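 Read-out: 488 nm N/C fluorescence ratio from complemented Venus YFP fragments, ≥350 cells per image, gain-of-signal fitted against DMSO baseline. Fusions of PPARg/SRC-1 with IFP1/IFP2 expressed transiently in HEK293T; compounds applied 8 h.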

For test [17] the target is unchanged. The test can be described thus: OT_PPARg_PPARgSRC1_1440: Odyssey Thera (OT) 24-hour Protein-Complementation Assay for Peroxisome Proliferator-activated Receptor Gamma/ SRC-1 Co-activator (AID 2283388; active = hit-call score of the fitted dose curve at least 0.9, where 1 is the maximum;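 note: nuclear to cytoplasmic ratio of reconstituted Venus YFP fluorescence in fixed imaged cells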). Put shortly:
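Readout: nuclear-to-cytoplasmic 488 nm fluorescence ratio, ≥350 cells per image, 8 images per well, after 24 h compound exposure of HEK293T expressing PPARg/SRC-1 split-YFP fusions. Activity fitted in positive direction against DMSO.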

Test [18] has as its target Bile acid receptor (Homo sapiens) (UniProt Q96RI1). The experiment in a line: OT_FXR_FXRSRC1_1440: Odyssey Thera (OT) 24-hour HEK293T Protein-Complementation Assay for Farnesoid X receptor/SRC-1 Co-activator (AID 2283384; active = hit-call score of the fitted dose curve at least 0.9, where 1 is the maximum). Put shortly:
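Cell-based binding reporter: interaction of FXR with SRC-1 brings reporter fragments together, giving a fluorescence signal read 24 h after dosing of HEK293T cells.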

Fatty acid synthase (Homo sapiens), sequence (P49327 whole entry, looked up): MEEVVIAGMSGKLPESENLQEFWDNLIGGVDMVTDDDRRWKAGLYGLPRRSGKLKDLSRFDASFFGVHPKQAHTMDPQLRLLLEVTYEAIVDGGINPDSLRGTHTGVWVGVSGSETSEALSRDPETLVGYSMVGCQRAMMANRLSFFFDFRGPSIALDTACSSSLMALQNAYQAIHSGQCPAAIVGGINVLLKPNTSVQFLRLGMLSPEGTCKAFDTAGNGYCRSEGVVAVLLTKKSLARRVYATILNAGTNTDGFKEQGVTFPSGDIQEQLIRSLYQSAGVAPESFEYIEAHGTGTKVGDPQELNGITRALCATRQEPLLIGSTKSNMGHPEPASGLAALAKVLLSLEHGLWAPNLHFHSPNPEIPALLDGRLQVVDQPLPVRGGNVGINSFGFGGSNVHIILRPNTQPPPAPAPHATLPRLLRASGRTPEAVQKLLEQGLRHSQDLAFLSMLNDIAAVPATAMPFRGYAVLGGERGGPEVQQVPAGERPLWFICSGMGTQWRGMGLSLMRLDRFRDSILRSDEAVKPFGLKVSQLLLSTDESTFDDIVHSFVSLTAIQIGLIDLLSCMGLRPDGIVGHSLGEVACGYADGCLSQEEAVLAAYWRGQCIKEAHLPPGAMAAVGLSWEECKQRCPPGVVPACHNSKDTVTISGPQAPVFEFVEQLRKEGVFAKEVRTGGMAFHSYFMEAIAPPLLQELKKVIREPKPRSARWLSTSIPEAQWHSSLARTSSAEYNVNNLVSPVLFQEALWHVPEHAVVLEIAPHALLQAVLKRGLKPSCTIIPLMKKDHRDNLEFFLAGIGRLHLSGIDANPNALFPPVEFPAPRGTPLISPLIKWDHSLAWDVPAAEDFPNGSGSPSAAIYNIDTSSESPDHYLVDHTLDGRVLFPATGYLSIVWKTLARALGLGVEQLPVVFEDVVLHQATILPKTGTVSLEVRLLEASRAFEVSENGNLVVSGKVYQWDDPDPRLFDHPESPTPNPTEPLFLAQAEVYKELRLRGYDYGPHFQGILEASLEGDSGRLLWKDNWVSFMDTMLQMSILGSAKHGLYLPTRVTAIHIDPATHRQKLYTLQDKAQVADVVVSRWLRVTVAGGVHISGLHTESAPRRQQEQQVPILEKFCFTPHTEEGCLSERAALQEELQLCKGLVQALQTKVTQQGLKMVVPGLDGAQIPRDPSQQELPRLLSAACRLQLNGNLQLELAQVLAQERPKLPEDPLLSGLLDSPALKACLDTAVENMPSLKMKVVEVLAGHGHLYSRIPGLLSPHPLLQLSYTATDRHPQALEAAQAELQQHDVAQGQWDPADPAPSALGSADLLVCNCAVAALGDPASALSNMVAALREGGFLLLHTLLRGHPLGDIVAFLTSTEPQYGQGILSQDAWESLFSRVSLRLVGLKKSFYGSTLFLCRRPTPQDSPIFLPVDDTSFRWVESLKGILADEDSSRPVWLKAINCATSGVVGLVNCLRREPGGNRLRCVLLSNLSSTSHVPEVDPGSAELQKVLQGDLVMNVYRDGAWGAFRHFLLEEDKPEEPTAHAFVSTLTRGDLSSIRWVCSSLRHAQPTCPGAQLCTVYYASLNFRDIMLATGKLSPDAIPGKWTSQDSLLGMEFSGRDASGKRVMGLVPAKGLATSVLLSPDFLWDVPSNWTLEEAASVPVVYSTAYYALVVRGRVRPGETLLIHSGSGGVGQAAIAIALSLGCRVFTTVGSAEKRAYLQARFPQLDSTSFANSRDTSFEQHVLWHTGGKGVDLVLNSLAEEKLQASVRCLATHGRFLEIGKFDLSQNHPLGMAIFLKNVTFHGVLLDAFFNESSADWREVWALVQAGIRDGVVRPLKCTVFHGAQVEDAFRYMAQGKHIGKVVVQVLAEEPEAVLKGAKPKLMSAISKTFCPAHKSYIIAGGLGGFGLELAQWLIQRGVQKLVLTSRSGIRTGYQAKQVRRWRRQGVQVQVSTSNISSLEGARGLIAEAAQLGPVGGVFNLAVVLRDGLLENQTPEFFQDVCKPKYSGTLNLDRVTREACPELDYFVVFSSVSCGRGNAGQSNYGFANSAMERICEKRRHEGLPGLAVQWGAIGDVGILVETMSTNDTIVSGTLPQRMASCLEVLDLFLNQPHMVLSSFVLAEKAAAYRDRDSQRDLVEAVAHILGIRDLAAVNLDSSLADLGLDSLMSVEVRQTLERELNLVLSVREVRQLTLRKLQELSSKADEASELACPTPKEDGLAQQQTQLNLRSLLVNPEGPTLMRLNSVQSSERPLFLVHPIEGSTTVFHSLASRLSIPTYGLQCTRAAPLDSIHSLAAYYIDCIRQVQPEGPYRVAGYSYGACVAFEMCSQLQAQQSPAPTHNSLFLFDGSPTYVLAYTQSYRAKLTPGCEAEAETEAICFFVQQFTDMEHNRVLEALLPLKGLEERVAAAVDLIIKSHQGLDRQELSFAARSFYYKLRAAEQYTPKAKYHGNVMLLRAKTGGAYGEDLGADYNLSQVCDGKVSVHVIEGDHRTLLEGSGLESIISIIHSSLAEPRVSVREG
Peroxisome proliferator-activated receptor gamma (Homo sapiens), sequence (P37231 whole entry, looked up, the tested form may be a part): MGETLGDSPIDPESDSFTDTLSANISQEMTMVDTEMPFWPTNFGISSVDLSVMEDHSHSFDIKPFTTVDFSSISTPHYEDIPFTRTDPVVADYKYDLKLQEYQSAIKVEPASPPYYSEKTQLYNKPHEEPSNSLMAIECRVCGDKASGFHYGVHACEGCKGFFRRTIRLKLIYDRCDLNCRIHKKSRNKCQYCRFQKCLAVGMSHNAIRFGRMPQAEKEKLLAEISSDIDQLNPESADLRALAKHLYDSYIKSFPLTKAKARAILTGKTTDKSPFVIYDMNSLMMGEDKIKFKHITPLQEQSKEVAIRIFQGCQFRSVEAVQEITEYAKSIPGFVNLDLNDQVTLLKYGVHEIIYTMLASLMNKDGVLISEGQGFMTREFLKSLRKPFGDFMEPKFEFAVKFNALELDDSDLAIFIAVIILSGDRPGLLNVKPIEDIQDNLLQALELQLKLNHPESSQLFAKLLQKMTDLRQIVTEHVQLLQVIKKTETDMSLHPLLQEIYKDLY
Retinoic acid receptor RXR-alpha (Homo sapiens), sequence (P19793 whole entry, looked up, the tested form may be a part): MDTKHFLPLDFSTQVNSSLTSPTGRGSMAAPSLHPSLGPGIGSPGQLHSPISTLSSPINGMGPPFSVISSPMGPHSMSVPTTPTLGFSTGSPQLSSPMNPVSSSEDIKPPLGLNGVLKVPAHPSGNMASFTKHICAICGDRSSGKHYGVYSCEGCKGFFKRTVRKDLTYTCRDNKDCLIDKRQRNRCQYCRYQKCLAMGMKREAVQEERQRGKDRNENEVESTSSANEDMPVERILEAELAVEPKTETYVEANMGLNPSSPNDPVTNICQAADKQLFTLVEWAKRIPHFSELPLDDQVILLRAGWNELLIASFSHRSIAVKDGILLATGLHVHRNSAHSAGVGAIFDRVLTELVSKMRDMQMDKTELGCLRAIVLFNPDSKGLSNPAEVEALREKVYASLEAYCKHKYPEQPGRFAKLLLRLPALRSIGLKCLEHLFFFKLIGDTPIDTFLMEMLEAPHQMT
Bile acid receptor (Homo sapiens), sequence (Q96RI1 whole entry, looked up, the tested form may be a part): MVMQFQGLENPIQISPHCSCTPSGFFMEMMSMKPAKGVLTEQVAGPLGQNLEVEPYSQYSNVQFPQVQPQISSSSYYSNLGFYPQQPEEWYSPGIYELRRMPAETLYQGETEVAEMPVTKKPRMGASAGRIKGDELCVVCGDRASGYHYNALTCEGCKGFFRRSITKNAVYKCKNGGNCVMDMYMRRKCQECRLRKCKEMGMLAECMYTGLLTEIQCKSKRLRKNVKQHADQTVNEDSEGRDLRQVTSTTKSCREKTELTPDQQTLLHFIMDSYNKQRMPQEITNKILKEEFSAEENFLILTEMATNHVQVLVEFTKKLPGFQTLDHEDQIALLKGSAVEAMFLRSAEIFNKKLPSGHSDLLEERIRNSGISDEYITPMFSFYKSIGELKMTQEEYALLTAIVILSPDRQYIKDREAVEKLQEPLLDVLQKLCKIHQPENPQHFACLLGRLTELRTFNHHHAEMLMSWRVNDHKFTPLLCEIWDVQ

In the case of `CC(C)(c1cc(Br)c(O)c(Br)c1)c1cc(Br)c(O)c(Br)c1`, the AC50 in [1] is 20.6 µM (active) and 72.4 µM (active); in test [2], 47.8 µM (active); in [7] it was 4.87 µM (active); in [8] it was 92.5 µM (active); in test [11], 47.8 µM (active); in test [15] it was 71.8 µM (active). The result in test [2], in [3], in [4], in test [5], in [6] and in [9] was inactive. For the same compound, the compound was called inactive in test [10], in test [12], in [13] and in test [14].
In the case of `Clc1ccccc1C(c1ccccc1)(c1ccccc1)n1ccnc1`, the compound was called inactive in test [1], in test [16], in test [17], in test [8], in test [10] and in test [15]. Moreover, the AC50 in [3] is 0.142 µM (active); in test [4], 0.00195 µM (active); in test [5], 0.0502 µM (active); in test [6] it was 0.0401 µM (active); in test [7] it was 0.00734 µM (active); in test [9] it was 23.1 µM (active). Besides, the concentration at half-maximal activity (AC50) in test [12] was 21 µM (active); in [13] it was 96.5 µM (active); in test [14] it was 9.17 µM (active).
On to `Cc1ccc2oc(CN(Cc3ccccc3)C(=O)Nc3c(F)cc(F)cc3F)c(-c3ccc(Cl)cc3)c2c1`, for which the compound was classed as inactive in test [18], in test [16], in test [17], in [3], in test [4] and in test [5]. The compound was called inactive in test [8], in [9], in test [10] and in test [15]. Also, the AC50 in test [6] was 1.36 µM (active); in test [7], 0.505 µM (active); in test [12], 8.81 µM (active); in [13], 59.5 µM (active); in test [14], 22 µM (active).
Consider `NCc1cccc(C2CCN(C(=O)c3ccc(C#Cc4ccccc4F)o3)CC2)c1`, for which the compound was called inactive in test [18], in test [16], in [17], in [8], in [10] and in [11]. The AC50 was 50 µM (active) in [9]; 50 µM (active) in [12]; 82.7 µM (active) in test [13]; 12.7 µM (active) in test [14]; 89.9 µM (active) in [15].
